“And” between values parts separate entries of the source, which are not always exact repeats. Identical values can stand only once. Inconclusive results are not listed. Entries that show only a call come without a potency. The source made the active and inactive calls. Calls follow the shape of the dose curve; as a rule, active = well fitted curve in the direction sought with a large enough effect; inconclusive = small, poorly fitted or top-dose-only effect, or another doubt; inactive = no such curve, though single readings can be large; an effect the other way counts as inactive or inconclusive.
Columns and labels:
[1] = system: Zika virus NS2B-NS3 protease; test: Primary screen GU AMC qHTS for Zika virus inhibitors (AID 1347154); also: nearly all actives have a fitted effect of over 70% in size; also: potency is read from the fitted curve at half-maximal effect
Procedure, shortened: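 Unlinked Zika NS2B hydrophilic domain/NS3 protease domain noncovalent complex (25 nM final) in 10 mM Tris-HCl pH 8.0, 0.01% Tween 20, with AMC peptide substrate. Fluorescence (ex 340, em 450 nm) change over 15 min, room temperature; percent inhibition fitted to 4-parameter Hill equation.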

[2] = system: Zika virus NS2B-NS3 protease (unlinked complex); test: Primary screen GU Rhodamine qHTS for Zika virus inhibitors: Unlinked NS2B-NS3 protease assay (AID 1347159); also: nearly all actives have a fitted effect of over 60% in size; also: potency is read from the fitted curve at half-maximal effect
Procedure, shortened: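 A qHTS format was used, with compound concentrations ranging up to 114 microM. Each compound was preincubated with 25 nM NS2B-NS3 protease, and the substrate was then added at 1.5 microM. Curves were fitted with a 4-parameter Hill model.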

[3] = Confirmatory screen NINDS Rhodamine qHTS for Zika virus inhibitors (AID 1347161); also: nearly all actives have a fitted effect of over 60% in size; also: potency is read from the fitted curve at half-maximal effect
Procedure, shortened: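 Purified linked NS2B-NS3 protease (NS2B hydrophilic domain joined to NS3 protease by flexible linker), 25 nM in 10 mM Tris-HCl pH 8.0, 0.01% Tween 20. Compounds titrated, 15 min preincubation at room temperature; 1.5 microM Rhodamine110 substrate, FITC fluorescence change over 15 min.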

[4] = Vero cells viability qHTS for Zika virus inhibitors (AID 1347167); also: potency is read from the fitted curve at half-maximal effect
Procedure, shortened: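 Counter-screen for cytotoxicity of hits from NS2B-NS3 protease qHTS. Overnight-attached cells (2.5 x 10^5 cells/mL, DMEM/4% FBS) were dosed in titration, incubated 24 to 48 hours, then assayed by CellTiter Glo.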

[5] = system: Zika virus NS2B-NS3 protease (linked construct); test: Primary screen NINDS Rhodamine qHTS for Zika virus inhibitors (AID 1347160); settings: outcome: dose series up to 57.1 µM unless noted; also: nearly all actives have a fitted effect of over 55% in size
Procedure, shortened: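 Kinetic fluorescence (Ex 480 nm, Em 540 nm) over 15 min with 1.5 microM Rhodamine110 peptide and 25 nM linked protease.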

[6] = target: Lysine-specific demethylase 5B (Homo sapiens) (UniProt Q9UGL1); test: Optimization screen for KDM5B Histone Demethylases FDH coupled qHTS against the LOPAC library (AID 1347166)
Procedure, shortened: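 KDM5BDeltaAP (200nM final) preincubated 10 min with compound, then 12.5uM H3K4Me3, 25uM a-ketoglutarate, ascorbate, Fe(II), NAD+ and FDH added; 50mM HEPES pH 7.5, 0.01% Tween-20. NADH fluorescence (340/450 nm) change over 30 min, room temperature.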

[7] = ZIKV-mCherry secondary qHTS for Zika virus inhibitors (AID 1347158); also: top concentration of the series differs between compounds
Procedure, shortened: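 Vero cells (5,000/well) were given compound, then infected with ZIKV-mCherry at MOI 1 for 48–72 h at 37 °C. After PFA fixation and Hoechst staining, imaging gave percent mCherry-positive cells. The positivity threshold was RFU above 450, 3 SD over negative controls.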

[8] = Confirmatory screen GU Rhodamine qHTS for Zika virus inhibitors qHTS (AID 1347157); settings: purified enzyme assay, Rhodamine110 substrate fluorescence, 15 min; also: potency is read from the fitted curve at half-maximal effect; nearly all actives have a fitted effect of over 70% in size
Procedure, shortened: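 Percent inhibition derives from the 15-min fluorescence change (ex 480, em 540 nm), normalized to no-enzyme and no-inhibitor wells. Reactions contained 25 nM NS2B-NS3 complex and 1.5 microM substrate in 10 mM Tris-HCl pH 8.0.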

[9] = system: Zika virus NS2B-NS3 protease (linked); test: 384 well plate NINDS AMC confirmatory qHTS for Zika virus inhibitors (AID 1347163); also: potency is read from the fitted curve at half-maximal effect; nearly all actives have a fitted effect of over 50% in size
Procedure, shortened: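 Linked NS2B-NS3 protease (final 5 nM, 30 nM or 60 nM) was preincubated with compounds (final up to 1 mM) for ~15 minutes. Ac-VKTGKR-AMC substrate (final 30 microM) then reacted for 25 minutes at room temperature in the dark. Fluorescence (ex 355/em 460 nm) was normalized to no-enzyme and no-inhibitor controls.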

[10] = system: Zika virus NS2B-NS3 protease (linked construct); test: 384 well plate NINDS Rhodamine confirmatory qHTS for Zika virus inhibitors (AID 1347164);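 also: fluorescence from protease cleavage of Ac-LKRR-rhodamine 110 substrate; nearly all actives have a fitted effect of over 65% in size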; also: potency is read from the fitted curve at half-maximal effect
Procedure, shortened: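 Linked NS2B-NS3 protease (final 5, 30 or 60 nM) preincubated ~15 minutes with compounds, then 10 microM Ac-LKRR-Rhodamine 110 added. Fluorescence (485/538 nm) read after 25 minutes at room temperature, normalized to no-enzyme and no-inhibitor controls.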

Chain of Lysine-specific demethylase 5B (Homo sapiens) (Q9UGL1 whole entry, looked up): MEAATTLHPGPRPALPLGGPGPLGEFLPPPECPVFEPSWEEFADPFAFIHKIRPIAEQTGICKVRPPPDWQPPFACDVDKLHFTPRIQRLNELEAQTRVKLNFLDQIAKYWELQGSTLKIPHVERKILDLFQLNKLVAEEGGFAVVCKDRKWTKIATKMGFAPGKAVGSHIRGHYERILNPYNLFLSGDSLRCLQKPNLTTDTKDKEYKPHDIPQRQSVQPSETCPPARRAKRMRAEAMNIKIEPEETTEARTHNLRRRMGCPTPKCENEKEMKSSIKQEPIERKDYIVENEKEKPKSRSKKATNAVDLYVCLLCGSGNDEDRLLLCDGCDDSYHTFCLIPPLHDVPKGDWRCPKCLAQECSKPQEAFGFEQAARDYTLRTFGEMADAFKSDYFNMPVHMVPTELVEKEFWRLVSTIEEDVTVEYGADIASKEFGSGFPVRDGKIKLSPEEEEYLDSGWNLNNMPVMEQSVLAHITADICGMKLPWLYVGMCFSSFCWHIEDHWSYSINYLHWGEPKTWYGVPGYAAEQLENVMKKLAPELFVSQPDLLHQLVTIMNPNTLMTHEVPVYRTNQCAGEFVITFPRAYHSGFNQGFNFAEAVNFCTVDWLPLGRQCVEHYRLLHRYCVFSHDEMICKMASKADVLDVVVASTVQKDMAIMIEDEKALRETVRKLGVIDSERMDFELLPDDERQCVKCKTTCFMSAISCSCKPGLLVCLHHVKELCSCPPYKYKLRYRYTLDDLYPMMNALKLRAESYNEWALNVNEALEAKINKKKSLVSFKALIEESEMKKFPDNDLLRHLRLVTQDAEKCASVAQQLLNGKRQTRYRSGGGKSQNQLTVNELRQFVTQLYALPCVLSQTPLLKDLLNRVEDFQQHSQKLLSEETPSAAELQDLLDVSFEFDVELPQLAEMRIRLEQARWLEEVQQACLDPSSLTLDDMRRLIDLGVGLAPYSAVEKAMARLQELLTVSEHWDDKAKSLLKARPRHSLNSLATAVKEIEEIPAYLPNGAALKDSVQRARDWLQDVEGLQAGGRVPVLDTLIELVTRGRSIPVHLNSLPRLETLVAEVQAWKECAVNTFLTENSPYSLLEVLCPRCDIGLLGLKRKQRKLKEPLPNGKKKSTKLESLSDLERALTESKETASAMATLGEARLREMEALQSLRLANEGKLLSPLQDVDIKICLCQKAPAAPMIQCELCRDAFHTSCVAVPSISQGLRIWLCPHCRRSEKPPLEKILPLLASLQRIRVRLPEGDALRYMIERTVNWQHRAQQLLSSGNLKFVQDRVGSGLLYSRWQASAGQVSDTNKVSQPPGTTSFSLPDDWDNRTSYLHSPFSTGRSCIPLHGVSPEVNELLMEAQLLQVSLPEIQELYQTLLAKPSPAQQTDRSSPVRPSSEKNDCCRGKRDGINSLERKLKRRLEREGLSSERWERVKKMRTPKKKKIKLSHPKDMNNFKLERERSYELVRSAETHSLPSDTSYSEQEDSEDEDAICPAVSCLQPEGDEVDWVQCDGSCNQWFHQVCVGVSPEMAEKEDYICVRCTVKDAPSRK

CC[C@@]1(O)C(=O)OCc2c1cc1n(c2=O)Cc2cc3c(CN(C)C)c(O)ccc3nc2-1
Potency [1]: inactive | Potency [2]: 20 µM (active)

CN(C)C(=N)N=C(N)N
Potency [1]: inactive

CC1COc2c(N3CCN(C)CC3)c(F)cc3c(=O)c(C(=O)O)cn1c23 (centres undefined)
Potency [1]: 28.7 µM (active) and 24.1 µM (active) | Potency [3]: inactive | Potency [4]: inactive

CC1(CN2CCC(n3c(=O)[nH]c4ccccc43)CC2)OCc2ccccc2-n2cccc21 (centres undefined)
Potency [1]: inactive

Clc1ccc2c(c1)C(N1CCNCC1)=Nc1ccccc1O2
Potency [1]: inactive | Potency [2]: inactive | outcome [5]: inactive | outcome [6]: inactive

COc1ccc2[nH]cc(CCNC(C)=O)c2c1
Potency [1]: inactive | outcome [5]: inactive

O=c1c(O)c(-c2ccc(O)c(O)c2)oc2cc(O)cc(O)c12
Potency [1]: inactive | outcome [7]: inactive | Potency [3]: 50.1 µM (active) | outcome [6]: inactive

CN(CCOc1ccc(NS(C)(=O)=O)cc1)CCc1ccc(NS(C)(=O)=O)cc1
Potency [1]: inactive

Cc1ccc(C(=O)Nc2ccc(S(=O)(=O)O)c3cc(S(=O)(=O)O)cc(S(=O)(=O)O)c23)cc1NC(=O)c1cccc(NC(=O)Nc2cccc(C(=O)Nc3cc(C(=O)Nc4ccc(S(=O)(=O)O)c5cc(S(=O)(=O)O)cc(S(=O)(=O)O)c45)ccc3C)c2)c1
Potency [1]: 5.01 µM (active) | Potency [8]: 2.82 µM (active) and 2 µM (active) and 2.24 µM (active) | Potency [3]: 2.24 µM (active) and 2.51 µM (active) | Potency [9]: 7.94 µM (active) | Potency [10]: inactive

Cc1cc(C(C)(C)C)c(O)c(C)c1CC1=NCCN1
Potency [1]: inactive | Potency [2]: inactive | outcome [5]: inactive | outcome [6]: inactive

CNCCCC12CCC(c3ccccc31)c1ccccc12
Potency [1]: inactive | Potency [2]: inactive | outcome [5]: inactive | outcome [6]: inactive

O=C(Nc1ccc([N+](=O)[O-])cc1Cl)c1cc(Cl)ccc1O
Potency [1]: inactive | Potency [9]: 20 µM (active) | Potency [10]: 7.94 µM (active) | outcome [6]: inactive | Potency [4]: 415 nM (active)

O=C(c1ccc(F)cc1)C1CCN(CCn2c(=O)[nH]c3ccccc3c2=O)CC1
Potency [1]: inactive | Potency [2]: inactive | outcome [5]: inactive | Potency [3]: inactive | outcome [6]: inactive | Potency [4]: inactive

COc1ccccc1OCCNCC(O)COc1cccc2[nH]c3ccccc3c12 (centres undefined)
Potency [1]: inactive | outcome [6]: inactive

C[C@@H]1CC(=O)NN=C1c1ccc(NN=C(C#N)C#N)cc1
Potency [1]: inactive

N[C@@H](Cc1c[nH]c2ccc(O)cc12)C(=O)O
Potency [1]: inactive

CC(CCc1ccc(O)cc1)NCCc1ccc(O)c(O)c1 (centres undefined)
Potency [1]: inactive

CC(C)(C)C(=O)Oc1ccc(S(=O)(=O)Nc2ccccc2C(=O)NCC(=O)O)cc1
Potency [1]: inactive | Potency [3]: inactive | Potency [4]: inactive

COc1cc2nc(N3CCN(C(=O)C4COc5ccccc5O4)CC3)nc(N)c2cc1OC (centres undefined)
Potency [1]: 9.07 µM (active) and 24.1 µM (active)

CC(C)NCC(O)c1ccc(O)c(O)c1 (centres undefined)
Potency [1]: inactive

O=C(c1ccc(OCCN2CCCCC2)cc1)c1c(-c2ccc(O)cc2)sc2cc(O)ccc12
Potency [1]: inactive

O=C1Cc2cc(CCN3CCN(c4nsc5ccccc45)CC3)c(Cl)cc2N1
Potency [1]: inactive | Potency [2]: inactive | outcome [5]: inactive | Potency [3]: inactive | Potency [10]: 2.82 µM (active) | Potency [4]: inactive

COc1cc2nc(N(C)CCCNC(=O)C3CCCO3)nc(N)c2cc1OC (centres undefined)
Potency [1]: 8.09 µM (active) and 21.5 µM (active)

Cc1ccc(-c2cc(C(F)(F)F)nn2-c2ccc(S(N)(=O)=O)cc2)cc1
Potency [1]: inactive | Potency [2]: inactive | outcome [5]: inactive

NC(CO)C(=O)NNCc1ccc(O)c(O)c1O (centres undefined)
Potency [1]: inactive

CCOC(=O)c1ncn2c1CN(C)C(=O)c1cc(F)ccc1-2
Potency [1]: inactive | outcome [6]: inactive

COc1ccc2c(c1)c(CC(=O)O)c(C)n2C(=O)c1ccc(Cl)cc1
Potency [1]: inactive | outcome [6]: inactive

COc1ccc(C2CNC(=O)C2)cc1OC1CCCC1 (centres undefined)
Potency [1]: inactive | outcome [6]: inactive

Cn1c(=O)c2c(ncn2C)n(C)c1=O
Potency [1]: inactive | outcome [6]: inactive

Clc1ccc(C(c2ccccc2Cl)C(Cl)Cl)cc1 (centres undefined)
Potency [1]: inactive

CC1(C)O[C@H]2CC(=O)OC[C@]23[C@H]2CC[C@@]4(C)[C@H](c5ccoc5)OC(=O)[C@H]5O[C@]54[C@]2(C)C(=O)C[C@@H]13
Potency [1]: inactive | Potency [2]: inactive | outcome [5]: inactive [at 33.1 µM]

NC(=O)NO
Potency [1]: inactive

NC12CC3CC(CC(C3)C1)C2
Potency [1]: inactive | outcome [6]: inactive

O=C1c2c(O)ccc(O)c2C(=O)c2c(NCCNCCO)ccc(NCCNCCO)c21
Potency [1]: inactive | outcome [6]: inactive

O=C1N(c2ccccc2)c2ccccc2C1(Cc1ccncc1)Cc1ccncc1
Potency [1]: inactive | outcome [6]: inactive

O=C(CCCN1CCC(O)(c2ccc(Cl)cc2)CC1)c1ccc(F)cc1
Potency [1]: inactive | outcome [6]: inactive

CC(C)NCC(O)COc1ccc(CCOCC2CC2)cc1 (centres undefined)
Potency [1]: inactive | outcome [6]: inactive

Clc1ccc2nsnc2c1NC1=NCCN1
Potency [1]: inactive | outcome [6]: inactive

CCCNCC(O)COc1ccccc1C(=O)CCc1ccccc1 (centres undefined)
Potency [1]: inactive | outcome [6]: inactive

Clc1ccccc1C(c1ccccc1)(c1ccccc1)n1ccnc1
Potency [1]: inactive | outcome [6]: inactive

O=C(C1CCCCC1)N1CC(=O)N2CCc3ccccc3C2C1 (centres undefined)
Potency [1]: inactive | outcome [6]: inactive

CN1CCC(=C2c3ccccc3CC(=O)c3sccc32)CC1
Potency [1]: inactive | outcome [6]: inactive

CS(=O)(=O)Nc1ccc([N+](=O)[O-])cc1Oc1ccccc1
Potency [1]: inactive | outcome [6]: inactive

CN1CCN(C2=Nc3cc(Cl)ccc3Nc3ccccc32)CC1
Potency [1]: inactive | outcome [6]: inactive

CC(C)Cc1ccc(C(C)C(=O)O)cc1 (centres undefined)
Potency [1]: inactive | outcome [6]: inactive

Nc1ccn([C@H]2CC[C@@H](CO)O2)c(=O)n1
Potency [1]: inactive | outcome [6]: inactive

CN(C)c1nc(N(C)C)nc(N(C)C)n1
Potency [1]: inactive | outcome [6]: inactive

Cn1cnc2c1c(=O)[nH]c(=O)n2C
Potency [1]: inactive | outcome [6]: inactive

CC[N+](CC)(CC)CCOc1cccc(OCC[N+](CC)(CC)CC)c1OCC[N+](CC)(CC)CC
Potency [1]: inactive | outcome [6]: inactive

Nc1nc2c(ncn2COC(CO)CO)c(=O)[nH]1
Potency [1]: inactive | outcome [6]: inactive

Cc1cn([C@H]2C[C@H](N=[N+]=[N-])[C@@H](CO)O2)c(=O)[nH]c1=O
Potency [1]: inactive | outcome [6]: inactive

CC(C(=O)O)c1cccc(C(=O)c2ccccc2)c1 (centres undefined)
Potency [1]: inactive | outcome [6]: inactive

CCN1CCCC1CNC(=O)c1cc(S(=O)(=O)CC)c(N)cc1OC (centres undefined)
Potency [1]: inactive | outcome [6]: inactive

NCCCCCC(=O)O
Potency [1]: inactive | outcome [6]: inactive

O=c1c(-c2ccc(O)cc2)coc2cc(O)cc(O)c12
Potency [1]: inactive | outcome [6]: inactive

CN(C)CCCN1c2ccccc2CCc2ccc(Cl)cc21
Potency [1]: inactive | outcome [6]: inactive

CCCCc1oc2ccccc2c1C(=O)c1cc(I)c(OCCN(CC)CC)c(I)c1
Potency [1]: inactive | outcome [6]: inactive

CN1CCN(CCCN2c3ccccc3Sc3ccc(Cl)cc32)CC1
Potency [1]: inactive | outcome [6]: inactive

CC(COc1ccccc1)N(CCCl)Cc1ccccc1 (centres undefined)
Potency [1]: inactive | outcome [6]: inactive

CCOC(=O)C(C)(C)Oc1ccc(Cl)cc1
Potency [1]: inactive | outcome [6]: inactive

CCc1cccc2c3c([nH]c12)C(CC)(CC(=O)O)OCC3 (centres undefined)
Potency [1]: inactive | outcome [6]: inactive

COC(=O)Nc1nc2ccc(C(=O)c3cccs3)cc2[nH]1
Potency [1]: inactive | outcome [6]: inactive

NCCS(=O)(=O)O
Potency [1]: inactive | outcome [6]: inactive

CN1C2CCC1CC(OC(=O)C(CO)c1ccccc1)C2 (centres undefined)
Potency [1]: inactive | outcome [6]: inactive

NCCc1cnc[nH]1
Potency [1]: inactive | outcome [6]: inactive

CN(C)CCC=C1c2ccccc2C=Cc2ccccc21
Potency [1]: inactive | outcome [6]: inactive

Cn1ccc2cc3c(cc21)CCN3C(=O)Nc1cccnc1
outcome [7]: inactive | Potency [9]: 31.6 µM (active) and 178 µM (active)

CS(=O)(=O)CCNCc1ccc(-c2ccc3ncnc(Nc4ccc(OCc5cccc(F)c5)c(Cl)c4)c3c2)o1
outcome [5]: inactive

C[C@H]1c2cccc(O)c2C(O)=C2C(=O)[C@]3(O)C(O)=C(C(N)=O)C(=O)[C@@H](N(C)C)[C@@H]3[C@@H](O)[C@@H]21
Potency [9]: 63.1 µM (active)

Reference: PubChem BioAssay (NCATS)
